The source of these data is PubChem BioAssay (Tox21).

Structures are written as SMILES. Results filed as inconclusive are left out. The source made the active and inactive calls. Calls come from the whole dose curve. Positions of bridges follow the written chain, without caps; N, C: chain ends. Non-standard residues stand in square brackets, D forms with d. Residues, ends and D or L forms follow the SMILES beside them. hArg = N=C(N)NCCCC[C@H](N)C(=O)O; Mpa = O=C(O)CCS
% is set by controls: 0 for no effect and ±100 for the full control effect.

The nature of this experiment: qHTS assay to identify small molecule agonists of the hypoxia (HIF-1) signaling pathway - cell viability counter screen (AID 1224844). Note: nearly all actives have a fitted effect of over 50% in size. The following applies: HRE-bla ME-180 viability, CellTiter-Glo luminescence, 17 h; series mostly up to 76.8 µM. From the text:
National Center for Advancing Translational Sciences [NCATS]
NIH Chemical Genomics Center [NCGC]
U.S. Environmental Protection Agency [EPA]
National Institutes of Environmental Health Sciences [NIEHS]
National Toxicology Program [NTP]
U.S. Food and Drug Administration [FDA]
Hypoxia-inducible factor-1 (HIF-1) is the major hypoxia-regulated transcription factor that controls cellular responses to low oxygen concentration. HIF-1 is composed of two subunits: hypoxia responsive HIF-1-alpha and constitutively expressed HIF-1-beta, which is also known as aryl hydrocarbon receptor nuclear translocator. During hypoxic conditions, HIF-1-alpha heterodimerizes with HIF-1-beta and translocates into the nucleus where the HIF-1 complex binds to the hypoxia-response element (HRE) and activates expression of target genes such as VEGF (vascular endothelial growth factor). The HIF-1 pathway is essential to normal growth and development, and is involved in the pathophysiology of cancer, inflammation, and ischemia.
Using a beta-lactamase reporter-gene under control of the hypoxia response element, a cell-based assay [CellSensor(TM) HRE-bla ME-180 from Life Technologies, Carlsbad, CA] was used to measure hypoxia-induced signaling. Tox21 10K library compounds were measured for their ability to induce the reporter gene activity. The cytotoxicity of the Tox21 compound library against HRE-bla ME-180 cell line was tested in parallel by measuring cell viability using CellTiter-Glo assay (Promega, Madison, WI) in the same assay wells.
Tox21 Assay Protocol Summary:
HRE-bla ME-180 cells were dispensed at 2,000 cells per well in 6 uL of assay medium containing 0.5% dialyzed FBS into black wall/clear-bottom 1536-well plates using a Multidrop Combi (Thermo Scientific, Waltham, MA) dispenser. After the assay plates were incubated at 37C and 5% CO2 for 5 hrs, 23 nL of compounds dissolved in DMSO, positive controls or DMSO only was transferred to each well of the assay plate using a Pintool station (Kalypsys, San Diego, CA). The assay plates were incubated at 37C and 5% CO2 for 17 hrs. One uL of LiveBLAzerTM B/G FRET substrate (CCF4-AM) (Life Technologies) was added to each well using a Flying Reagent Dispenser (FRD, Aurora Discovery, San Diego, CA). After 2 hr incubation at room temperature, fluorescence intensity (405 nm excitation, 460 nm and 530 nm emissions) was measured using an Envision plate reader (PerkinElmer, Shelton, CT). For cytotoxicity, 4 ul/well of CellTiter-Glo reagent was added into the assay plates using an FRD. After 30 min incubation at room temperature, the luminescence intensity was measured using a ViewLux plate reader (PerkinElmer).
A general note: qHTS replaces the single test concentration by a dilution series.
As for `CCO`, the compound was classed as inactive. Regarding `CC(C)OC(=O)CCC(=O)OC(C)C`, the compound was classed as inactive. Same read-out and setting: as for `CCCc1ccc(O)cc1`, the entry is “inactive”; as for `CCCCSCCCC`, “inactive”.

For `[O]=[Mo](=[O])=[O]`, the activity change, negative = cytotoxicity was -18.3% [at 15.8 µM] (inactive).

For `O=C[O][Al]([O]C=O)[O]C=O`, the outcome was inactive. Still for that read-out and setting: as for `CC(=O)O[C@H]1C[C@@H]2CC[C@@]1(C)C2(C)C`, the entry is “inactive”. `CC(C)=CCC/C(C)=C/COC=O`: the call was inactive. For `CC(C)=CCC[C@@](C)(O)[C@H]1CC=C(C)CC1`, the call was inactive. Consider `Nc1nnnn1-c1ccccc1`, for which the compound was called inactive.

As for `O=C(O)CNC(=O)CNC(=O)CNC(=O)CSC(=O)c1ccccc1`, the compound was classed as inactive.

Consider `CCCCCCCCCCCCCCCCCCOCCO`, for which the activity change, negative = cytotoxicity is 16.8% [at 15.8 µM] (inactive). `C/C=C(\C)C(C)=O`: the compound was called inactive.

Turning to `CCNC(=O)NCc1cccc(Cl)c1`, the call was inactive. On to `N#Cc1ccccc1O`, for which the result was inactive. In the case of `CC(=O)O[C@@H]1CC2CCC1(C)C2(C)C` (stereo not given in full), the outcome was inactive.

For the compound `CCCCOCCOC(=O)COc1ccc(Cl)cc1Cl`, the outcome was inactive. As to `Cc1c(C(=O)c2c[nH]n(C)c2=O)ccc(S(C)(=O)=O)c1C1=NOCC1`, the compound was classed as inactive. Regarding `CCCCOC(=O)[C@H](C)O`, the compound was classed as inactive. For `C[C@]12CCC(=O)C=C1CC[C@H]1[C@@H]3CC[C@](O)(C(=O)CO)[C@@]3(C)C[C@H](O)[C@@]12F`, the compound was called inactive. With `COC(=O)CCCCC(CCSS/C(CCO)=C(\C)N(C=O)Cc1cnc(C)nc1N)SC(C)=O` (stereo not given), the result was inactive. Consider `CSc1cnccn1`, for which the result was inactive. Regarding `CC(C)Nc1ccccc1`, the result was inactive. Same read-out and setting: as for `CN(C)CCN(C)CCO`, the entry is “inactive”; as for `O=C(CN1CCNCC1)NC1CCCCC1`, “inactive”. Still for that read-out and setting: as for `CCC/C=C(\C=O)CC`, the entry is “inactive”. Regarding `O=C1c2ccccc2C(=O)c2cc(Cl)ccc21`, the activity change, negative = cytotoxicity was 10.7% [at 6.97 µM] (inactive). For `CCCCCCCCCOC(=O)c1ccccc1C(=O)OCCCCCCCCC`, the outcome was inactive. With `CC1=C(C(=O)O)N2C(=O)[C@@H](NC(=O)[C@H](N)C3=CCC=CC3)[C@H]2SC1`, the call was inactive.

For the compound `CC(O)CC(C)O` (stereo not given), the call was inactive.

As to `C/C=C(\C)C(=O)OCCc1ccccc1`, the result was inactive.

Consider `COc1cc2c(cc1OC)C(=O)C(CC1CCN(Cc3ccccc3)CC1)C2` (stereo not given), for which the outcome was inactive. Still for that read-out and setting: in the case of `O=C(CCCCC(=O)Nc1c(I)cc(I)c(C(=O)O)c1I)Nc1c(I)cc(I)c(C(=O)O)c1I` it was “inactive”; in that of `CC/C(C)=N\O[Si](C)(O/N=C(\C)CC)O/N=C(\C)CC`, “inactive”. In the case of `Cc1ccc2c(c1)C(=O)c1ccccc1C2=O`, the compound was called inactive. As for `CCCCCCCCCCOC(C)=O`, the compound was called inactive.

In the case of `CC(=O)C1C(=O)C=C(C)OC1=O` (stereo not given), the outcome was inactive. Take `NC(=O)[C@@H]1CSSCCC(=O)N[C@@H](CCCCN=C(N)N)C(=O)NCC(=O)N[C@@H](CC(=O)O)C(=O)N[C@@H](Cc2c[nH]c3ccccc23)C(=O)N2CCC[C@H]2C(=O)N1` ([Mpa][hArg]GDWPC-NH2; disulfide 1-7): the call was inactive. On the same count and under the same terms, in the case of `Cc1cc(C)c(C(=O)O)c(C)c1` it was “inactive”; in that of `O=Cc1ccccc1Cl`, “inactive”.
